This note sets out measurements from ChEMBL document CHEMBL2218924, “A broad activity screen in support of a chemogenomic map for kinase signalling research and drug discovery” (Biochem J, 2013).

For assay [1], the target named is T1, Muscle, skeletal receptor tyrosine-protein kinase (Homo sapiens) (UniProt O15146).
T1 sequence (whole entry): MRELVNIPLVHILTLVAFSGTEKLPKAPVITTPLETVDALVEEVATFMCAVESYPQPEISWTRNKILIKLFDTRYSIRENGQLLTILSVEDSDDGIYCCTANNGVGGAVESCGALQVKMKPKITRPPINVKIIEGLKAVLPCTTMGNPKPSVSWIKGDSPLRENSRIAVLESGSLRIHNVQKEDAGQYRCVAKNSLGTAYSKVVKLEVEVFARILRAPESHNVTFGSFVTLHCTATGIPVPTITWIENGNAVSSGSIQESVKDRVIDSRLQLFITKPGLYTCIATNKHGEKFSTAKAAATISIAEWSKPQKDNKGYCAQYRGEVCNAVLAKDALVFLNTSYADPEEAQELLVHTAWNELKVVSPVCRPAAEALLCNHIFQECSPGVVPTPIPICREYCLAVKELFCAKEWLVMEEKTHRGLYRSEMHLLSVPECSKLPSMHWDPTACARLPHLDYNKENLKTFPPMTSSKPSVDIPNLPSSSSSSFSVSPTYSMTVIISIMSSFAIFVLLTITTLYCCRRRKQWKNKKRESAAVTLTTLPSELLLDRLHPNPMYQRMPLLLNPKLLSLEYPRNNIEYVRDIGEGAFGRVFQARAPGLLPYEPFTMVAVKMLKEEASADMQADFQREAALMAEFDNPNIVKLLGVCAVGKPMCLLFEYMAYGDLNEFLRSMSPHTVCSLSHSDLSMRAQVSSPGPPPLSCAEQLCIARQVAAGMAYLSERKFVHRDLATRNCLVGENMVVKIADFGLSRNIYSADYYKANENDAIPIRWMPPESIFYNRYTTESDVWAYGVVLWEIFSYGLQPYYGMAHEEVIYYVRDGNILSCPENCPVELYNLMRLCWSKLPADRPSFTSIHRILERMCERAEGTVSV
To be noted: at 1 µM.

Assay [2] has as its target T1, Muscle, skeletal receptor tyrosine-protein kinase (Homo sapiens). To be noted: at 10 µM.
In assay [3] the target is T2, Serine/threonine-protein kinase Nek11 (Homo sapiens) (UniProt Q8NG66).
T2 sequence (whole entry): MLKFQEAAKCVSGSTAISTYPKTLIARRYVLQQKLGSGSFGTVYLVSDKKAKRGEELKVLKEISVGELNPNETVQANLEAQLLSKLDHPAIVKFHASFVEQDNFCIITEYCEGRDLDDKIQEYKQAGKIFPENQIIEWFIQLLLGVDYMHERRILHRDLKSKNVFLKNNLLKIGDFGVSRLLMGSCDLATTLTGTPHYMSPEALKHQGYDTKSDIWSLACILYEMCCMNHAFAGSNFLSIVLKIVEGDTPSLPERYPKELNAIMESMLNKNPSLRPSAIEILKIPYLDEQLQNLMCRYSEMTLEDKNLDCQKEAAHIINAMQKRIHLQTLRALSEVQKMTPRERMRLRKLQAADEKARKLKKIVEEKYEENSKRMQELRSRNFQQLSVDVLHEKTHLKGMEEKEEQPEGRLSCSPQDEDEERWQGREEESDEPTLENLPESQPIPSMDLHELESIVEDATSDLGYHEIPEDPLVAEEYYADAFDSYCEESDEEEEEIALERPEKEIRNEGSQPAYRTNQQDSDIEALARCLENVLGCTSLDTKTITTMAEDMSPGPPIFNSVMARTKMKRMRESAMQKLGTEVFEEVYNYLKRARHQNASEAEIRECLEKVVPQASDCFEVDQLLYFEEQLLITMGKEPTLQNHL
To be noted: at 1 µM.

Assay [4] concerns the target T2, Serine/threonine-protein kinase Nek11 (Homo sapiens). The conditions noted are these: at 10 µM.
Assay [5] addresses T3, Serine/threonine-protein kinase Nek2 (Homo sapiens) (UniProt P51955).
T3 sequence (whole entry): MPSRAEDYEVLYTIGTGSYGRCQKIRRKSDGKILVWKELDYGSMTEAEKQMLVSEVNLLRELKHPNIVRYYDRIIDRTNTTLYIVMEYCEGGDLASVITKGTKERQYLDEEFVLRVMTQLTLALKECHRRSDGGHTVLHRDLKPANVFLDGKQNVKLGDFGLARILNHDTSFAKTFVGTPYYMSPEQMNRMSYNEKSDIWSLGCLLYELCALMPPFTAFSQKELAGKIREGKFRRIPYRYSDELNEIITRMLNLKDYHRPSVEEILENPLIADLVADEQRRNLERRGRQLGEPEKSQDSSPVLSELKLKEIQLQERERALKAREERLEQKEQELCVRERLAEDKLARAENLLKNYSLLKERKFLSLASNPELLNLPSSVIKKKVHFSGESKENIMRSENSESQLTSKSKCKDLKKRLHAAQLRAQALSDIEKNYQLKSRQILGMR
The conditions noted are these: at 1 µM.

In assay [6] the target is T3, Serine/threonine-protein kinase Nek2 (Homo sapiens). The conditions noted are these: at 10 µM.
Assay [7] concerns the target T4, Serine/threonine-protein kinase Nek3 (Homo sapiens) (UniProt P51956).
T4 sequence (whole entry): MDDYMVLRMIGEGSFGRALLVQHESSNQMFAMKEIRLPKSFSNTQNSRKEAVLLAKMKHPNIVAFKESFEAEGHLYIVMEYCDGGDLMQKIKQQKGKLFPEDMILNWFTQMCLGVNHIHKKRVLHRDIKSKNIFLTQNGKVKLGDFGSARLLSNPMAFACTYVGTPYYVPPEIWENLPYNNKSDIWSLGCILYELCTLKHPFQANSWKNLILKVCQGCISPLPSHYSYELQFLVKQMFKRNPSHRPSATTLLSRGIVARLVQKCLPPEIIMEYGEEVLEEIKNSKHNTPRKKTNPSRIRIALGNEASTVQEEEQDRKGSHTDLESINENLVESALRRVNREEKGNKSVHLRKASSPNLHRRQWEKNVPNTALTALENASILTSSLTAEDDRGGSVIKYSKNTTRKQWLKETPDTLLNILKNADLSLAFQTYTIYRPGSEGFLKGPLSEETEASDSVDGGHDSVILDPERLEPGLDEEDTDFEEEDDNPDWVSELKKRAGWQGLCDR
To be noted: at 1 µM.

Assay [8] deals with T4, Serine/threonine-protein kinase Nek3 (Homo sapiens). The conditions noted are these: at 10 µM.
Assay [9] has as its target Serine/threonine-protein kinase tousled-like 2 (Homo sapiens) (UniProt Q86UE8). To be noted: at 1 µM.
The target is the same in assay [10]. The conditions noted are these: at 10 µM.
Assay [11] addresses T5, Testis-specific serine/threonine-protein kinase 1 (Homo sapiens) (UniProt Q9BXA7).
T5 sequence (whole entry): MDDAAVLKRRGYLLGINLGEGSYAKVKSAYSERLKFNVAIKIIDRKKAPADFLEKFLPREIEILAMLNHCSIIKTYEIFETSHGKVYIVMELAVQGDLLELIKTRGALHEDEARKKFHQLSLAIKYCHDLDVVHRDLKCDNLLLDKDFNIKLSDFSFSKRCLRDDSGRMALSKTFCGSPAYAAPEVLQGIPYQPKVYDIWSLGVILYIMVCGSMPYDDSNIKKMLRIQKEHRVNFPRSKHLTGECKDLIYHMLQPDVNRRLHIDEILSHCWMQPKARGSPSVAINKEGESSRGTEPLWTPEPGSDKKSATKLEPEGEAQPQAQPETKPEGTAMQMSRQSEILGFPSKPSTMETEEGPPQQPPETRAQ
The conditions noted are these: at 1 µM.

Assay [12] concerns the target T5, Testis-specific serine/threonine-protein kinase 1 (Homo sapiens). The conditions noted are these: at 10 µM.
Assay [13] deals with T6, Testis-specific serine/threonine-protein kinase 2 (Homo sapiens) (UniProt Q96PF2).
T6 sequence (whole entry): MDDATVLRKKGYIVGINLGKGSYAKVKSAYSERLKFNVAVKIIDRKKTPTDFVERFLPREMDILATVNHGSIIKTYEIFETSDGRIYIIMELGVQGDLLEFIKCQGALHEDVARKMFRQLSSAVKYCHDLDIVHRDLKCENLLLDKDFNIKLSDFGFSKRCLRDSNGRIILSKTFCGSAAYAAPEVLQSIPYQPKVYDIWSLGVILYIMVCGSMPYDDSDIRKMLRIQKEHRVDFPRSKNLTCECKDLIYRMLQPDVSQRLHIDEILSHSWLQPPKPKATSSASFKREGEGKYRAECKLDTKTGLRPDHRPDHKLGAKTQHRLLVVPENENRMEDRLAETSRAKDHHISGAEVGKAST
To be noted: at 10 µM.

The target in assay [14] is T7, Tyrosine-protein kinase Tec (Homo sapiens) (UniProt P42680).
T7 sequence (whole entry): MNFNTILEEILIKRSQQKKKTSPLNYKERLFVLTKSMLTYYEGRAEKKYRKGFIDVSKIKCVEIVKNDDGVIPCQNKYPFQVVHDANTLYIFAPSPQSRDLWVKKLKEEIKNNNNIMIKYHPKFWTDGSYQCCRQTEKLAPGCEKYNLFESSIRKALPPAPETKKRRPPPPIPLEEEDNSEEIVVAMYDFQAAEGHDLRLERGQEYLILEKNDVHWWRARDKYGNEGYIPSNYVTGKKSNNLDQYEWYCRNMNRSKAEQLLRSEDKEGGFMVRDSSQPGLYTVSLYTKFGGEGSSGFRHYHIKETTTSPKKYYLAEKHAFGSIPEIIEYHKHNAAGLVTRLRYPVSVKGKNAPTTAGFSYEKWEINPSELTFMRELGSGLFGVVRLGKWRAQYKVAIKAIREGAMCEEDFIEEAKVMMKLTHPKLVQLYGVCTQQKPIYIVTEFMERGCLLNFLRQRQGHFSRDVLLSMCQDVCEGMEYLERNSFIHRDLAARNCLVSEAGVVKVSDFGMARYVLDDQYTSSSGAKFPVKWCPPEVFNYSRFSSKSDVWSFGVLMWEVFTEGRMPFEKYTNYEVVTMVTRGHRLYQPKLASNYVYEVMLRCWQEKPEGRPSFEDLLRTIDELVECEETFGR
To be noted: at 1 µM.

The target in assay [15] is T7, Tyrosine-protein kinase Tec (Homo sapiens). The conditions noted are these: at 10 µM.
In assay [16] the target is Angiopoietin-1 receptor (Homo sapiens) (UniProt Q02763). To be noted: at 1 µM.
Chain of Angiopoietin-1 receptor (Homo sapiens) (Q02763 whole entry): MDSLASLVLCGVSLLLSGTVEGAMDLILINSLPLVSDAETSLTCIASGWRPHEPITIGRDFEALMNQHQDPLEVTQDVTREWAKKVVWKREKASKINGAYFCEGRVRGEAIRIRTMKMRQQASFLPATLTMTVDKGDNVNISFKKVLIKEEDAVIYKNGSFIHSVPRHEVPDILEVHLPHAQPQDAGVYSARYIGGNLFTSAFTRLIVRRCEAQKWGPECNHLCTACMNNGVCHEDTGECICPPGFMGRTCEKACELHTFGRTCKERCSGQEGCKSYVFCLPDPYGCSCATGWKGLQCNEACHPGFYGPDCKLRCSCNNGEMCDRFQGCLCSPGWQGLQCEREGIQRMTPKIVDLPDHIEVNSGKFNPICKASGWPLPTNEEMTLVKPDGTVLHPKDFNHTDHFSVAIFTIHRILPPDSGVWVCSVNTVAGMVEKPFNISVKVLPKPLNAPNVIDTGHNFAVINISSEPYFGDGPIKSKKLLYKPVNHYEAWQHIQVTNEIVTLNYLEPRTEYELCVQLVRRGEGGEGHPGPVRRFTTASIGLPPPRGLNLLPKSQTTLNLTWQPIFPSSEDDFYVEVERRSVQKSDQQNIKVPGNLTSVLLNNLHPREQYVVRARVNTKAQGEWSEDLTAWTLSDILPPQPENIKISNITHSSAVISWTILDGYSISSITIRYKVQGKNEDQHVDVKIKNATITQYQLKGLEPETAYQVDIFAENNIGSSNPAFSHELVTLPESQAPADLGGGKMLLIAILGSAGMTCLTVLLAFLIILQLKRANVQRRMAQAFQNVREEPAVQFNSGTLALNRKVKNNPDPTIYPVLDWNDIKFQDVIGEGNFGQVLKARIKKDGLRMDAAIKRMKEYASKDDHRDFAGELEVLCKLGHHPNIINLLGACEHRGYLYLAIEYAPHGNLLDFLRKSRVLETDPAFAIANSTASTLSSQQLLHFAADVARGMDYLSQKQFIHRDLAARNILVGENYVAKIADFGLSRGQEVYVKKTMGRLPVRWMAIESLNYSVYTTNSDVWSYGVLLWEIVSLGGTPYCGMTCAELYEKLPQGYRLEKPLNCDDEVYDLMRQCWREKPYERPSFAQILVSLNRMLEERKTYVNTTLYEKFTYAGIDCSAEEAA
The target is the same in assay [17]. The conditions noted are these: at 10 µM.
Assay [18] concerns the target High affinity nerve growth factor receptor (Homo sapiens) (UniProt P04629). To be noted: at 1 µM.
Assay [19] shares this target. To be noted: at 10 µM.
Assay [20] deals with BDNF/NT-3 growth factors receptor (Homo sapiens) (UniProt Q16620). The conditions noted are these: at 1 µM.
Chain of BDNF/NT-3 growth factors receptor (Homo sapiens) (Q16620 32-822 limits assumed): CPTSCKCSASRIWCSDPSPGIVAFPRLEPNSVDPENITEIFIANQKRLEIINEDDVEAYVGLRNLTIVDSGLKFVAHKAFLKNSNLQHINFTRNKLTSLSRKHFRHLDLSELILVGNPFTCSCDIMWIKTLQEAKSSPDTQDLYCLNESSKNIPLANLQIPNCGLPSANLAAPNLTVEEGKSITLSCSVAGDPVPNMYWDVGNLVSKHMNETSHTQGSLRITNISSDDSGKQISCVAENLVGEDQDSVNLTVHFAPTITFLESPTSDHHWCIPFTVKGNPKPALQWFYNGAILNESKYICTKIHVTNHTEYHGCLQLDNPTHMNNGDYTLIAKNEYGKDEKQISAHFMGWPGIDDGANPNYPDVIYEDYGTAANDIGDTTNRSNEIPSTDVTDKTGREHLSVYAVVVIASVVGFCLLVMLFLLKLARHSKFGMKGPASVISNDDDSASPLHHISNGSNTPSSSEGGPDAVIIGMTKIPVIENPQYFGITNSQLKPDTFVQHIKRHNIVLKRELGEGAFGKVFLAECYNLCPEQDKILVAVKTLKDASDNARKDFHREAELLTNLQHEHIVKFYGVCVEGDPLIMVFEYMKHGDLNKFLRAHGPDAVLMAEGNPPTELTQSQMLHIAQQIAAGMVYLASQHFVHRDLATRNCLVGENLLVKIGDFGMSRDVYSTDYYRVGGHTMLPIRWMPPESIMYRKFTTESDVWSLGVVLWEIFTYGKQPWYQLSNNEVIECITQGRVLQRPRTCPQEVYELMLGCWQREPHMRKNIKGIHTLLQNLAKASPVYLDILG

Chain of High affinity nerve growth factor receptor (Homo sapiens) (P04629 33-796 limits assumed): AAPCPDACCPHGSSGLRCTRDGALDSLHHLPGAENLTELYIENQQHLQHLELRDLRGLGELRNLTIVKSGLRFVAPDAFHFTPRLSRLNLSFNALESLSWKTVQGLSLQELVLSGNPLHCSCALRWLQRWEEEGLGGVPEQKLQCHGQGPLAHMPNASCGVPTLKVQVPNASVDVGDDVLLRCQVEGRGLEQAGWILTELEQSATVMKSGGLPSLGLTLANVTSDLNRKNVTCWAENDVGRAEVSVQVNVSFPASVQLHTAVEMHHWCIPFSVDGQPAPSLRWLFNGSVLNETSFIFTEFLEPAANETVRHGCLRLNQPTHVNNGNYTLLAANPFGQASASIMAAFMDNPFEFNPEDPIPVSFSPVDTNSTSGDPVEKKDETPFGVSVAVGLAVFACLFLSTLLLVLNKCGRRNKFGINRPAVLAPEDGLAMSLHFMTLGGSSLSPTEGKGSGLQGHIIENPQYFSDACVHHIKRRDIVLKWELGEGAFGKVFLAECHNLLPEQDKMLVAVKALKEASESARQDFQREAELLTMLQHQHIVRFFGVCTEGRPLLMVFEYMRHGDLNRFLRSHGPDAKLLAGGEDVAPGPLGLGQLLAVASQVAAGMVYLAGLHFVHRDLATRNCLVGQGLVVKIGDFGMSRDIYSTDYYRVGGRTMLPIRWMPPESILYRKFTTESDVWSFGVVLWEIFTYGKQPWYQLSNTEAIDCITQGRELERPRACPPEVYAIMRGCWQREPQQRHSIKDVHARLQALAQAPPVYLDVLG
Chain of Serine/threonine-protein kinase tousled-like 2 (Homo sapiens) (Q86UE8 whole entry, looked up): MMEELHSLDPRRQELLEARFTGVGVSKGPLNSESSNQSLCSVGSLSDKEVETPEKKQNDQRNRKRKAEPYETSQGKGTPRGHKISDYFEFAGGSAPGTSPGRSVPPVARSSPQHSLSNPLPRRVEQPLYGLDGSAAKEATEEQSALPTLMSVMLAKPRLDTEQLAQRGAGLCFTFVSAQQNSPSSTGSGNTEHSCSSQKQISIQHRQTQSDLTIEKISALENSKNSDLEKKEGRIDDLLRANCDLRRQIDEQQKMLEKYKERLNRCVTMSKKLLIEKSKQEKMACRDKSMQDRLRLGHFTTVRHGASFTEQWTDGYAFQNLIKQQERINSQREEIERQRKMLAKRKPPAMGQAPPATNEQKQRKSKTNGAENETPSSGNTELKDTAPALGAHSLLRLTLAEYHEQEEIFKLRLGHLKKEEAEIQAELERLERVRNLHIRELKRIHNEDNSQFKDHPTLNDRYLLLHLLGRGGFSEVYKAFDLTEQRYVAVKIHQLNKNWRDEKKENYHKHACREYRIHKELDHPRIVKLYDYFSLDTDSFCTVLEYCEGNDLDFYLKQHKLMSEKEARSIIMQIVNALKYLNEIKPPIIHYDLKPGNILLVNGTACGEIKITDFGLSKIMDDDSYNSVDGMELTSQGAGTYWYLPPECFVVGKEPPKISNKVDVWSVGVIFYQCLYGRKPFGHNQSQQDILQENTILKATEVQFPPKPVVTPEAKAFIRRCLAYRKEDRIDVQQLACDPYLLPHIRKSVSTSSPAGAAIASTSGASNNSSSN

As a reminder, the residual activity is the signal under treatment as a percentage of the control signal. In the case of `CN(C)c1ccc(/C=C2\C(=O)Nc3ccccc32)cc1`, the residual activity was determined as 94% in assay [1]; 25% in [2]; 90% in assay [3]; 90% in assay [4]; 94% in [5]; 113% in [6]. Moreover, the residual activity in assay [7] turned out to be 111%; in assay [8] it was 75%; in assay [9] it was 98%; in assay [10], 97%; in assay [11], 104%; in assay [12], 101%. The residual activity in [13] stood at 97%; in assay [14], 87%; in assay [15], 68%; in [16] it was 83%; in assay [17], 70%; in assay [18] it was 10%. Further, the results for the residual activity in assay [19] and in assay [20] were 3% and 46%, respectively.
For the molecule `O=C1NC(=O)/C(=C\c2ccc3nccnc3c2)S1`, the residual activity turned out to be 90% in [1]; 75% in assay [2]; 43% in assay [3]; 35% in assay [4]; 88% in assay [5]; 86% in assay [6]. The residual activity in [7] was determined as 109%; in assay [8], 81%; in assay [9], 103%; in assay [10], 91%; in [11] it was 92%; in assay [12], 58%. Besides, the residual activity in assay [13] amounted to 86%; in assay [14], 98%; in [15], 79%; in assay [16], 75%; in [17] it was 83%; in assay [18] it was 127%. The residual activity in [19] came to 96%; in assay [20] it was 126%.
With `CC(C)n1cnc2/c(=N/c3cccc(Cl)c3)nc(NCCO)[nH]c21`, the residual activity was found to be 75% in assay [1]; 35% in assay [2]; 43% in assay [3]; 58% in assay [4]; 85% in assay [5]; 64% in assay [6]. In addition, the residual activity in assay [7] was determined as 76%; in assay [8], 68%; in assay [9], 82%; in assay [10], 68%; in assay [11], 94%; in [12] it was 60%. Besides, the residual activity in [13] turned out to be 81%; in [14] it was 71%; in [15], 31%; in [16], 91%; in assay [17], 89%; in [18] it was 24%. For the same molecule, the results for the residual activity in assay [19] and in assay [20] were 1% and 8%, respectively.
